Assay outcomes from PubChem BioAssay.
ELG1 genotox: inducers of genotoxicity in HEK293T ELG1-luciferase cells; HEK293T ELG1-luciferase reporter, luminescence, 16 h; actives 1.3% (n = 330,000); Potency, µM (doses to about 46 µM), inactives show at the top dose activity change, positive = activation, usual class: activators; AID 504466; also: % of control where 0% means no effect; nearly all actives have a fitted effect of over 60% in size
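Quantitative HTS format in 1536-well plates. HEK293T ELG1-luciferase reporter cells receive test compound and are incubated 16 hr at 37 °C, 5% CO2; ONE-Glo added, 30 min room temperature, then luminescence read.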
SMN2 splice enh: increases expression of the SMN2 splice variant; HEK293 SMN2-luciferase splicing reporter, luminescence, 30-36 h; Potency, µM (series often up to 46.1 µM), inactives show at the top dose activity change, positive = activation, most hits filed as activators; actives 2.8% (n = 210,000); also: % of control where 0% means no effect; nearly all actives have a fitted effect of over 55% in size
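HEK293 cells carry an SMN2 minigene-luciferase reporter in which exon 7 inclusion puts luciferase in frame. Cells were seeded at 2000 cells/well, attached for 10-12 hours, then exposed to compounds for 30-36 hours at 37C before ONE-Glo luminescence.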
ELG1 DNA repair: blocks ELG1-dependent DNA repair in HEK293T cells; Potency, µM (highest dose often 46.1 µM), inactives show at the highest dose activity change, negative = inhibition, most hits filed as inhibitors; AID 504467; HEK293T ELG1-luciferase reporter, luminescence, 16 h; DNA damage induced by 5-fluorouridine; actives 2.3% (n = 330,000); also: % is scaled to controls: 0 for no effect and ±100 for the full control effect; nearly all actives have a fitted effect of over 55% in size
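Cells (2,000 per well) received 5-fluorouridine plus test compound or DMSO and were incubated 16 hr at 37 °C, 5% CO2. Luciferase activity was read by luminescence 30 min after ONE-Glo addition; signal suppression marked inhibition of damage-induced ELG1 function.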
NPC1 prom act: activates the NPC1 promoter; actives 2.4% (n = 320,000); Huh7 NPC1 promoter luciferase reporter, 24 h; Potency, µM (highest dose often 9.22 µM), inactives show at the highest dose activation, usual class: activators; also: % of control where 0% means no effect; nearly all actives have a fitted effect of over 60% in size
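Readout is luciferase luminescence, reflecting NPC1 promoter activation in stably transfected Huh7 cells after 24 h compound exposure at 37 °C in reduced-serum medium with 10% FBS.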
Rab9 prom act: activators of Rab9 promoter; AID 485297; Huh7 Rab9 promoter-luciferase reporter, luminescence, 24 h; actives 2.8% (n = 320,000); Potency, µM (doses to about 9.22 µM), inactives show top-dose activation, negative = inhibition, usual class: activators; also: % of control where 0% means no effect; nearly all actives have a fitted effect of over 60% in size
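Quantitative HTS format; Huh7 Rab9-luciferase reporter cells (1500/well) receive compound 2 h post-plating, incubate 24 h at 37 °C, then get luciferase reagent for 10 min before luminescence reading.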
FLuc counter: counter-screen for miR-21 project: firefly luciferase inhibitors or activators. AID 588342. actives 6.9% (n = 360,000). Potency, µM (series often up to 57.5 µM), without a hit: at the top dose activity change, negative = inhibition, actives largely listed as inhibitors. P08659. purified FLuc, Km substrates, luminescence inhibition;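 also: plate controls were vehicle for no effect and reference inhibitor for full effect; nearly all actives have a fitted effect of over 55% in size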
Target sequence (P08659 whole entry, looked up): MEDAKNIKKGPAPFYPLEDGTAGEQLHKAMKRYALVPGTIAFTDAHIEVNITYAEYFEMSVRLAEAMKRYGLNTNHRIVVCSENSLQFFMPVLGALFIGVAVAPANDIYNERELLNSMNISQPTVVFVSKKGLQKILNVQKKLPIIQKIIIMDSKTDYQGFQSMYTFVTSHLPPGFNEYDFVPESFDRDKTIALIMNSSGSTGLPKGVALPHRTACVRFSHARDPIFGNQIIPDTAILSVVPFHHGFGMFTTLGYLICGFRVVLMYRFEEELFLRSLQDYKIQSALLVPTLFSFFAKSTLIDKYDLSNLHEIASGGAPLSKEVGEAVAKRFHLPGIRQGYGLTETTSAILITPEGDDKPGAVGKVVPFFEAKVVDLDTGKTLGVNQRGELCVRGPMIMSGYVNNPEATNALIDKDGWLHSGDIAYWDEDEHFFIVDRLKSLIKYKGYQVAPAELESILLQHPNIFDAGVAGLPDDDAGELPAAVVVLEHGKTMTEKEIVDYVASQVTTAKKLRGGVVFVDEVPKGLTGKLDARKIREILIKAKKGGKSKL
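Biochemical qHTS of compounds, final roughly 60 µM downward over six points, against 10 nM purified firefly luciferase using Km concentrations of substrates (10 uM D-luciferin, 10 uM ATP) in Tris acetate pH 7.5 buffer; luminescence output.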
Numbers without * were called inactive; ? = inconclusive; . = not tested or not shown; [ ] = remark or other dose. Shown are actives, neighbours in structure and some others; about 9.4% of the full set was active somewhere. Calls follow the shape of the dose curve; as a rule, active = well fitted curve in the direction sought with a large enough effect; inconclusive = small, poorly fitted or top-dose-only effect, or another doubt; inactive = no such curve, though single readings can be large; an effect the other way counts as inactive or inconclusive. Potency is read from the fitted curve at half-maximal effect.

SMILES	ELG1 genotox	SMN2 splice enh	ELG1 DNA repair	NPC1 prom act	Rab9 prom act	FLuc counter
Nc1ccc(-c2nc3ccc(N)cc3[nH]2)cc1	-8.5%	?	?	?	?	15.1µM*
CCOc1ccccc1CNC(=O)c1cc(-c2ccc(OC)cc2)nc2ccc(C(C)C)cc12	.	.	.	.	.	1.1%
COc1cccc(C(=O)Nc2cc3cc(OC)ccc3oc2=O)c1	.	1.9%	.	.	.	0.2%
Cc1n[nH]c(=O)n1-c1ccc(OCc2ccccc2)cc1	?	.	?	?	2.82µM*	21.3µM*
COc1cc(/C=N/NC(=O)c2ccncc2)ccc1OC(=O)c1cc(OC)c(OC)c(OC)c1	4.5%	.	-6.3%	1.2%	-0.4%	-2.4%
CC(C)OCCCNC1=C(Cl)C(=O)c2ccccc2C1=O	4.1%	.	2.0%	13.7%	12.6%	13.5µM*
Cc1cccn2c(=O)c(C(=O)NCCc3ccc(S(N)(=O)=O)cc3)c(O)nc12	.	-12.8%	.	.	.	3.5%
O=C1C2=C(C(=O)c3ccccc31)C1O[C@](CCCCN3C(=O)c4ccccc4C3=O)(Cc3c1ccc1ccccc31)O2	.	.	.	-3.6%[1.84 µM]	0.4%[1.84 µM]	-5.5%[11.5 µM]
CCn1c(-c2cc(-c3cc(OC)ccc3OC)nc3ccccc23)n[nH]c1=S	-3.8%	-6.6%	6.51µM*	-1.4%	-6.2%	-1.1%
O=c1cc(-c2ccccc2)[nH]n1-c1ccc([N+](=O)[O-])cc1	-1.8%	-9.1%	?	20.0%	?	15.1µM*
CC1(C)CC(N2CCCC2)=CC(=[N+]2CCCCC2)C1	-5.4%	-43.0%	1.16µM*	-35.2%	-40.1%	-2.1%
CC(=O)Oc1cccc(NC(=O)c2ccc3c(c2)C(=O)N(CC(C)C)C3=O)c1	?	.	19.4%	0.7%	-4.8%	10.7µM*
CC(CNc1nc2ccccc2c2nc(-c3ccccc3)nn12)c1ccccc1 (stereo not drawn)	.	-5.0%	.	.	.	-5.0%
Cc1nn(C)c(C)c1N=Cc1c(O)ccc2ccccc12	-0.7%	10.1%	2.3%	-0.3%	15.3%	13.5µM*
CCN(C(=O)c1coc(=O)c2ccccc12)c1ccccc1C	.	5.6%	.	.	.	-6.3%
